Laboratory results reported in PubChem BioAssay AID493240 (Broad Institute, 2011).
The whole screen tested about 1,300 compounds, of which about 270 (21%) were called active. The rule behind the calls is not given here. Only a sample is shown. Results with a measured potency or affinity are listed apart.

experiment: cytotoxicity in parental SK-MEL-5 melanoma cells – cell-based, CellTiter-Glo, cherry-picked, set 3, orthogonal assay for MITF inhibitor project, dose response (AID 493240); conditions: SK-MEL-5 viability, ATP luminescence (CellTiter-Glo), 24 h; series mostly up to 35 µM

Structure (SMILES)	outcome
Fc1ccccc1-c1nc(-c2ccncc2)no1	inactive
Clc1cccc(-c2nc(-c3ccccn3)no2)c1	inactive
C/C(=N/NC(=O)C(O)(c1ccccc1)c1ccccc1)c1ccc([N+](=O)[O-])o1	inactive
O=C(Nc1ccc2nc3n(c(=O)c2c1)CCCC3)c1cc([N+](=O)[O-])ccc1F	inactive
O=C(c1ccc([N+](=O)[O-])s1)N1CCN(c2ccccn2)CC1	inactive
CCN(CC(=O)Nc1ccc2c(c1)OCCO2)C(=O)c1ccc([N+](=O)[O-])s1	inactive
Cc1c(C#N)c(NC(=O)CCl)n(Cc2cccs2)c1C	inactive
O=C(/C=C/c1ccc2c(c1)OCO2)N1CCCCC1	inactive
Cc1ccccc1NCc1nc2ccccc2n1C	inactive
O=C(NC(=S)NCc1ccccc1)c1ccccc1	inactive
Cc1ccc(C(=O)N/C(=C\c2ccc(-c3ccccc3[N+](=O)[O-])o2)C(=O)NCCN(C)C)cc1	inactive
O=C(NCC1CCCO1)c1cc(-c2ccc(Cl)cc2Cl)on1 (stereo unspecified)	inactive
CCOc1ccc2cc(C#N)c(SCC(=O)OC)nc2c1	inactive
Cc1ccc2nc(-c3ccncc3)[nH]c2c1	inactive
Cn1nnnc1Sc1ncnc2scc(-c3cccc(F)c3)c12	inactive
CN(C)c1ccc(-n2cccc2/C=C/[N+](=O)[O-])cc1	inactive
Cc1ccc(/C=c2/sc3n(c2=O)CCCN=3)o1	inactive
Cc1ccc(C(=O)NC2=NCCS2)cc1Cl	inactive
Nc1nnc(/C=C/c2ccccc2Cl)s1	inactive
CC1CCN(Cc2nc(-c3ccc(Cl)cc3)no2)CC1	inactive
COc1cc(CN2CCC(C(=O)NCCC(C)C)CC2)ccc1OCc1ccccc1	inactive
CCOC(=O)N1CCC(NC(=O)C2CCCN(Cc3nc(-c4cccc(C)c4)oc3C)C2)CC1 (stereo unspecified)	inactive
CC(C)c1ccc(C(=O)Nc2cccnc2)cc1	inactive
Cc1cccc(NC(=O)c2cnn(-c3ccccc3)c2C)c1C	inactive
CCOc1ccccc1NC(=O)C1C2CCC(O2)C1C(=O)O (stereo unspecified)	inactive
N#Cc1c(NC(=O)CSc2ncn[nH]2)sc2c1CCCCC2	inactive

Structure (SMILES)	outcome
COC(=O)c1ccc(COc2ccc(C)cc2[N+](=O)[O-])o1	inactive
CCCOc1ccc(C(=O)Nc2ccc3c(c2)OCCO3)cc1	inactive
Cc1ccc(NC(=O)c2cc(N3C(=O)C=CC3=O)ccc2N2CCOCC2)cc1Cl	inactive
Cc1ccc(NC(=O)c2ccc([N+](=O)[O-])o2)cc1S(=O)(=O)N1CCOCC1	inactive
O=C(Nc1ccc(N2CCOCC2)cc1)c1cnsn1	inactive
Cc1ccc(NC(=O)c2ccc(OCC3CCCO3)cc2)c(C)c1 (stereo unspecified)	inactive
CCOC(=O)c1ccc(NC(=O)CC2SCCNC2=O)cc1 (stereo unspecified)	inactive
CCOC(=O)c1ccc(NC(=O)c2ccnn2C)cc1	inactive
O=C(Nc1ccccc1N1CCOCC1)c1ccc([N+](=O)[O-])s1	inactive
C=CCC(Nc1ccccc1)C12C=CC(O1)C(C(=O)OC)=C2C(=O)OC (stereo unspecified)	inactive
Cc1ccc(N2C(=O)c3ccc(N)cc3C2=O)cc1C	inactive
S=c1[nH]nc(-c2ccco2)n1/N=C/C(Cl)=C/c1ccccc1	inactive
CCCCC1C(=O)N(c2ccccc2)N(c2ccc(O)cc2)C1=O (stereo unspecified)	inactive
CCOC(=O)CSc1nc2cc(OCC)ccc2cc1C#N	inactive
Brc1ccc(-c2cn3cccnc3n2)cc1	inactive
O=C(NCc1ccco1)c1nc2c(nnn2Cc2ccccc2Cl)c(=O)[nH]1	inactive
CC(NC(=O)c1ccc([N+](=O)[O-])o1)C12CC3CC(CC(C3)C1)C2 (stereo unspecified)	inactive
C=C1C(=O)O[C@@H]2[C@H]1[C@@H](OC(=O)/C(C)=C/C)C/C(C)=C\C(=O)/C=C(\C)[C@@H]2O	inactive
CCN(CCO)c1ccc(N=Nc2cc(C)[nH]n2)cc1	inactive
CN(C)c1ccc(/C=C2\SC(=O)N(CCc3nnc(N)s3)C2=O)cc1	inactive
COc1ccc(-c2nc(-c3ccccc3OC)no2)cc1OC	inactive
O=C(Cn1ncc(Cl)c(Cl)c1=O)NCC1CCCCC1	inactive
Cc1cc(Br)ccc1NC(=O)CNC(=O)Cn1ncc(Cl)c(Cl)c1=O	inactive
Cc1ccc(NC(=O)Cn2ncc(Cl)c(Cl)c2=O)cc1S(=O)(=O)N1CCCCC1	inactive
CC(C)(C)C(=O)Cn1ncc(Cl)c(Cl)c1=O	inactive
O=C(Cn1ncc(Cl)c(Cl)c1=O)N1CCN(Cc2ccccc2)CC1	inactive

Structure (SMILES)	outcome
O=C1CN(C(=O)Cn2ncc(Cl)c(Cl)c2=O)c2ccccc2N1	inactive
Cc1ccc(CC(=O)Nc2ccc(Cl)cn2)cc1	inactive
C1CCC(C(CC2CCCCN2)C2CCCCC2)CC1 (stereo unspecified)	inactive
OCc1ccc(N=Nc2ccccc2)cc1	inactive
COc1cc(-c2nnc(-c3ccco3)o2)ccc1OCc1ccccc1	inactive
Cc1ccc2nc(C)cc(Nc3ccc([N+](=O)[O-])cc3)c2c1	inactive
CCOc1cccc(C(=O)NC2=NCCS2)c1	inactive
COc1ccc(C)cc1Nc1nc(N)c2cc(OC)c(OC)cc2n1	inactive
O=C(O)c1cc(N/N=C/C(Cl)=C/c2ccccc2)ccc1Cl	inactive
Cc1ccc(C(=O)Nc2nc3ccc(Cl)cc3s2)o1	inactive
Cc1ccc(-c2n[nH]c(=O)c3ccccc23)cc1S(=O)(=O)NCC1CCCO1 (stereo unspecified)	inactive
O=C(Nc1ccc2nn(-c3ccccc3)nc2c1)c1ccco1	inactive
CCOc1ccc(-c2nnc(-c3cccs3)o2)cc1OCC	inactive
Cn1cc(C(=O)N/N=C/c2c(O)ccc3ccccc23)ccc1=O	inactive
C/C(=N/Nc1nc(C)c(C)s1)c1cccc([N+](=O)[O-])c1	inactive
O=[N+]([O-])c1cc(Cl)cc(/C=N\Nc2ccccn2)c1O	inactive
Cc1ccc2oc(=O)n(CCCOc3ccccc3)c2c1	inactive
CCCOc1ccc(-c2c(=O)n(O)c3ccccc3[n+]2[O-])cc1	inactive
CCOc1ccc(-c2noc(CCC(=O)O)n2)cc1	inactive
COc1cccc(C(=O)N/N=C(/c2ccccc2)c2ccccn2)c1	inactive
O=C(Nc1ccc(F)cc1)c1nc(S(=O)(=O)Cc2ccccc2)ncc1Cl	inactive
O=C(Nc1ccc2ncccc2c1)c1ccccc1Br	inactive
CC(=O)Nc1ccc(NC(=O)c2nc(S(=O)(=O)Cc3ccccc3)ncc2Cl)cc1	inactive
CS(=O)(=O)c1ncc(Cl)c(C(=O)Nc2ccc(N3CCOCC3)cc2)n1	inactive
